Source: PubChem BioAssay (Sanford-Burnham Center for Chemical Genomics)
A selection: hits, their analogues and other compounds. The true share with any hit is near 4%.
tim10-1 inh – growth inhibitors of tim10-1 mutant yeast | actives 2.2% (n = 330,000) | AID 463190 | S. cerevisiae tim10-1 ts strain growth, BacTiter-Glo, 24 h | inhibition, % at 20 µM;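 active = inhibition of at least 40%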;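 also: mutant grown at 25 °C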
NLRP3 yeast inh – inhibitors of NALP3 inflammasome in yeast; Yeast reconstituted NLRP3/ASC/caspase-1, beta-gal luminescence, 24 h; inhibition, % at 10 µM; actives 0.39% (n = 330,000); AID 2825;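 active = inhibition of 50% or more; inactive = inhibition below 50%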
tim23-1 inh – tim23-1 yeast growth inhibition; S. cerevisiae tim23-1 growth, BacTiter-Glo luminescence, 24 h; inhibition, % at 20 µM; actives 1.3% (n = 330,000); AID 463212;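 active = growth inhibition of the mutant yeast at or above 50%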;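 also: temperature-sensitive mutant grown at 25 °C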
NALP1 yeast inh – NALP1 inhibition. actives 0.61% (n = 280,000). S. cerevisiae NALP1/ASC/caspase-1 growth, X-gal OD620, 72 h. inhibition, % at 10 µM. AID 2071; in the data active = inhibition mostly above about 24%, no sharp cut-off; inactive = mostly below about 32%
TIM10 inh – inhibits growth of TIM10 yeast strain | AID 463195 | inhibition, % at 10 µM | S. cerevisiae TIM10 strain growth, BacTiter-Glo luminescence, 24 h | actives 1.4% (n = 330,000);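 active = inhibition of 40% or more at the single tested concentration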;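 also: wild-type TIM10 isogenic control strain grown at permissive 25 °C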
tim10-1 confirm – confirmation of tim10-1 mutant yeast growth inhibitors. shares compounds with tim10-1 inh. S. cerevisiae tim10-1 ts strain growth, BacTiter-Glo, 24 h. inhibition, % at 20 µM. actives 56% (n = 7,400). AID 463213;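 active = inhibition of yeast growth at or above a set limit in either of two repeat tests at 20 µM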;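 also: tim10-1 mutant grown at permissive 25 °C to find synthetic lethal compounds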
Of the large screens only hits and unclear results are named; the others gave an inactive call (follow-up assays come after a bar, where shown).

Cc1c2c(nc3ccccc13)CCC(C(C)(C)C)C2 (centres undefined)	tim10-1 inh 42 | tim10-1 confirm inactive
CCOCCc1nnc(NC(=O)CCS(=O)(=O)c2ccccc2)s1	none
Cc1ccccc1CSCCNC(=S)Nc1ccccc1	tim10-1 inh 45 | tim10-1 confirm inactive
CCC(=O)Nc1cc(C(=O)O)ccc1Sc1ccc(Cl)cc1	none
C=CCn1c(SCc2ccccc2C#N)nnc1-c1cc(Br)ccc1O	tim10-1 inh 44 | tim10-1 confirm inactive
Fc1cccc(Cl)c1CSc1ccc2nnc(-c3ccccn3)n2n1	tim10-1 inh 40 | tim10-1 confirm 31
C/C(=N\NC(=S)Nc1ccc(C)c(C)c1)c1ccc(N2CCOCC2)cc1	tim10-1 inh 40.7 | tim10-1 confirm inactive
Cc1ccc2c(c1)C(O)(CC(=O)/C=C/C=C/c1ccccc1)C(=O)N2 (centres undefined)	tim10-1 inh 40 | tim10-1 confirm 28
Cc1ccc(NS(=O)(=O)c2ccc(Cl)c(C(=O)Nc3cccc(C(=O)O)c3)c2)cc1	none
CCN1CCN(c2ccc(S(=O)(=O)N3CCCCC3)cc2NC(=O)CC(NC(C)=O)c2ccccc2)CC1 (centres undefined)	none (no result: NALP1 yeast inh)
C=CCNC(=O)Nc1ccc2oc(C)nc2c1	none
Cc1cc(C)cc(S(=O)(=O)c2cn(C)c3cc(N4CCN(C)CC4)c(F)cc3c2=O)c1	none
Cc1cccc(NC(=O)c2ccc(S(=O)(=O)N3CCCCC3C)cc2)n1 (centres undefined)	tim10-1 inh 41 | tim10-1 confirm inactive
Cc1ccc(OCC(=O)NNC(=S)NC(=O)C2CCCCC2)c(C)c1	tim10-1 inh 47 | tim10-1 confirm inactive
CC(=O)Nc1ccc(S(=O)(=O)N2CCC(NC(=O)C(Cc3ccccc3F)NC(C)=O)CC2)cc1 (centres undefined)	none
Cc1cc(NC(=O)c2sccc2C)n(-c2nc3ccccc3[nH]2)n1	tim10-1 inh 49 | tim10-1 confirm inactive
CC1=NN(c2ccc(Cl)cc2)C(=O)C1	tim10-1 inh 47 | tim10-1 confirm inactive
Cc1ccc(C)c(N2CCN(C(=O)c3cc4ccccn4n3)CC2)c1	tim10-1 inh 41 | tim10-1 confirm 35
COc1ccc(C2=NOC(COc3ccc4c(C)cc(=O)oc4c3)C2)c(OC)c1 (centres undefined)	none (no result: NALP1 yeast inh)
S=C(Nc1ccc(Br)cc1)Nc1ccc2c(c1)OCCO2	tim10-1 inh 45 | tim10-1 confirm inactive
O=C(O)c1cc(-c2cccc([N+](=O)[O-])c2)n[nH]1	none
Cn1c(/C=C/c2ccc(Br)cc2)c([N+](=O)[O-])c(=O)n(C)c1=O	tim10-1 inh 42 | tim10-1 confirm inactive
O=C(CSc1nnc(COc2ccc(F)cc2)o1)N1c2ccccc2CCc2ccccc21	tim10-1 inh 42 | tim10-1 confirm inactive
CCOC(=O)c1cc(-c2ccncc2)nc2c1c(C)nn2-c1ccccn1	tim10-1 inh 45 (no result: NALP1 yeast inh) | tim10-1 confirm 34
CCCCCc1ccc(OCCCC[n+]2ccccc2)c(CCCCC)c1	tim10-1 inh 42.5 | tim10-1 confirm 32.3
CSc1ccc(/C=C/C(=O)c2c(O)cc(C)oc2=O)cc1	tim10-1 inh 46.9 | tim10-1 confirm 38.5
CCCN1CCN(C(=O)c2oc3ccccc3c2NC(=O)COc2ccc(OC)cc2)CC1	none
O=[N+]([O-])c1ccc(O)c(C=Nc2ccc3c(c2)OCCO3)c1	none
CCCC(C)NC(=O)c1cc(S(=O)(=O)N2CCCCCC2)ccc1OC (centres undefined)	none (no result: NALP1 yeast inh)
C/C(=N\NC(=O)c1cc(-c2cccs2)nc2ccccc12)c1ccccn1	tim10-1 inh 67 | tim10-1 confirm 48
O=c1cc(CCl)nc(Cc2c(Cl)cccc2Cl)[nH]1	none (no result: NALP1 yeast inh)
CC(=O)O[C@]1(C(C)=O)CC[C@H]2[C@@H]3C=CC4=CC(=O)C=C[C@]4(C)[C@H]3CC[C@@]21C	tim10-1 inh 40 | tim10-1 confirm inactive
Cc1cccc(C(=O)O/N=C/c2c(N3CCOCC3)n(C)c3ccccc23)c1	tim10-1 inh 41 | tim10-1 confirm inactive
Clc1cnc2nc(SC/C=C/c3ccccc3)[nH]c2c1	none (no result: NALP1 yeast inh)
CC(C)C(c1nnnn1C1CCCC1)N1CCCc2ccccc21 (centres undefined)	tim10-1 inh 41.1 | tim10-1 confirm 36.6
Cc1cccc(NS(=O)(=O)c2cc(C(=O)N3CCc4ccccc4C3)ccc2Cl)c1C	none
COc1ccc(CCNC(=O)C(C)OC(=O)c2nsc(Cl)c2Cl)cc1OC (centres undefined)	none
CC[C@@H]1CC=C[C@H]2[C@H]1C(=O)N(Cc1ccccc1)[C@H]2c1ccc(OC)c(Cl)c1	tim10-1 inh 43 | tim10-1 confirm inactive
COc1cccc2cc(C(=O)NC3CC4CCC3C4)oc12 (centres undefined)	none
N#Cc1c(-c2ccccc2)nc(SCc2ccc(Cl)cc2)[nH]c1=O	none
Cc1cccc(C)c1NC(=O)CN(C)C(=O)COc1cccc2c1OC(C)(C)C2	none (no result: NALP1 yeast inh)
O=C(Nc1cccc2ccccc12)c1ccc([N+](=O)[O-])s1	none
COc1cc(C(=O)Nc2ccc(Nc3ccccc3)cc2)cc(OC)c1OC	tim10-1 inh 43 | tim10-1 confirm 42
CN(C)S(=O)(=O)c1cccc(NC(=S)NC2CCCCC2)c1	none
CCOC(=O)CSc1nc2ccccc2n2c(C)nnc12	none
Cc1cccc(OCC(=O)N2CCN(C(=O)COc3ccc(Cl)cc3)CC2)c1	none
O=C(O)CCCn1cc(NC(=O)c2cc(F)c(F)cc2Cl)cn1	none
